This is an account of results in PubChem BioAssay (NCATS).

This is one part of the list. Inconclusive results are not listed. The source made the active and inactive calls. Calls follow the shape of the full dose curve.
% is scaled to controls: 0 for no effect and ±100 for the full control effect; potency is read from the fitted curve at half-maximal effect.

The assay has as its system Chikungunya virus nsP2 protease. The assay can be described thus: Confirmatory qHTS for inhibitors of NSP2Pro chikungunya virus (CHIKV) (AID 1964105). Also: nearly all actives have a fitted effect of over 75% in size. The note with it: CHIKV nsP2 protease enzymatic activity; series mostly up to 25.5 µM; activity change, negative = inhibition: at the top concentration. An excerpt: PI: Natalia J. Martinez Ph.D.
National Center for Advancing Translational Sciences (NCATS),
National Institute of Health (NIH), Rockville, Maryland
Chikungunya virus (CHIKV) is a mosquito-borne RNA virus that has emerged as one of the most important global arboviral threats in the last decade. Although the first CHIKV vaccine has recently been FDA approved for use in healthy adults at increased risk, to date, there are no available antiviral drugs for CHIKV infection. CHIKV nsP2 protease plays a crucial role in the processing of the viral polypeptide precursor to release enzymes required for viral replication, thus making it a promising drug target for antiviral discovery. Here, we established a high-throughput pipeline to identify small molecule inhibitors of nsP2 proteolytic activity. The pipeline is composed of a suite of 1,536-well in vitro assays to support quantitative high-throughput (qHTS) screening campaigns. Specifically, we developed a fluorescence resonance energy transfer (FRET)-based assay using a fluorogenic peptide substrate encompassing an endogenous cleavage site and purified recombinant protease domain (nsP2pro). Using this assay, we interrogated ~37,000 small molecules, including those in drug repurposing libraries as well as chemically diverse and medicinal chemistry-friendly compounds. Hits were selected for follow-up validation against full-length nsP2 and an additional peptide. FRET-based 1,536-well assays for papain, hepatitis C virus NS3-4A, and human furin proteases were implemented to characterize compound selectivity. […] Novel compounds were identified to be potential nsP2 inhibitors and molecular docking analyses were performed to explain the binding mode of selected hits. In vitro antiviral activity was evaluated for a subset of compounds using a high-throughput CHIKV infection assay. To our knowledge, the pipeline presented here is unprecedented for CHIKV antiviral discovery research.
PROTOCOL TABLE (as described by Inglese J, Shamu CE and Guy RK. 2007)
SEQUENCE No. (e.g., 1, 2, 3, etc.); […] (e.g., Cells, Incubation, Reagent, etc.); VALUE; DESCRIPTION.
1; Control / Compound; 20 nL; Echo 655 acoustic dispenser, Greiner 1536-well solid bottom black plate.
2; Enzyme; 4 uL; BioRAPTR FRD liquid dispenser (Beckman Coulter).
3; Incubation; 15 min; room temperature.
4; Reagent; 4 uL; 2.5 uM Peptide 2 substrate.
5; Incubation; 1 hr; room temperature.
6; Detection; Fluorescence; WiewLux microplate reader (PerkinElmer), 525 nm excitation, 598/25 nm emission.
NOTES (numbers refer to sequence numbers above).
1.Briefly, 20 nL DMSO, positive control ZnAc (20nM final concentration), and test compounds were transferred into a 1,536-well solid bottom black plate (789176-F, Greiner One) via Echo 655 acoustic dispenser (Beckman Coulter). For primary screens, compounds were tested at 7 concentrations, 1:3 dilution points ranging from 25 uM to 34 nM. Follow-up confirmatory screens were carried out at 11 concentrations, 1:3 dilution points from 25 uM to 0.42 nM.
2.Four uL nsP2pro enzyme mix (150 nM final concentration) in 10 mM Tris-HCl pH 8.0 with 0.01% Tween 20 assay buffer was dispensed into the plate using a BioRAPTR FRD liquid dispenser (Beckman Coulter).
3.The plate was incubated at room temperature (protected from light) for 15 min
4.Four microliter of peptide 2 substrate (2.5 uM final concentration) in assay buffer was added to the plate.
5.After 1 hour, plates were immediately read on a ViewLux high-throughput CCD imager (Exposure = 10 sec, Gain = High, Speed = Slow, Binning = 2X). The above assay was also incorporated in the NCATS HTS facility41, which allowed for robotic liquid and compound dispensing, microplate handling, and fluorescence reading.
Inglese J, Shamu CE and Guy RK, Reporting data from high throughput screening of small molecule libraries, Nature Chemical Biology, 2007, 3(8): 438-441. doi.org/10.1038/nchembio0807-438.
(In qHTS, concentration-response curves come from the screen itself.)
As to `Cn1nnnc1Sc1ncnc2n[nH]c(-c3cccc(S(C)(=O)=O)c3)c12`, the Potency is 3.18 µM (active).

With `C=Cc1c(C)c2cc3nc(cc4[nH]c(cc5nc(cc1[nH]2)C(C)=C5CCC(=O)O)c(CCC(=O)OC)c4C)[C@@]1(C)C3=CC=C(C(=O)OC)[C@H]1C(=O)OC`, the “activity change, negative = inhibition” value is 126% (inactive).

Consider `O=C(O)c1cccc(-n2[nH]c(-c3ccccc3)cc2=O)c1`, for which the “activity change, negative = inhibition” value is 29.6% (inactive).

Regarding `C[C@@H]1C[C@@H](O)[C@@]23CO[C@]2(CO)C[C@@H](O)CC3[C@@]12CC(c1ccoc1)OC2=O` (stereo partly drawn), the “activity change, negative = inhibition” value was 28.5% [at 16.7 µM] (inactive).

In the case of `C=CC(=O)c1ccc2ccccc2c1`, the Potency is 6.34 µM (active).

Regarding `CCc1ccccc1NC(=O)c1cnn(-c2ccc(F)cc2)c1C1CCNCC1`, the “activity change, negative = inhibition” value was -9.95% (inactive).

As to `N#CSc1cc(SC#N)c(N)nc1N`, the Potency was 0.318 µM (active).

Consider `CCOc1ccc(NC(=O)c2c(NC(=O)Cc3ccccc3)sc3c2CCCCC3)cc1`, for which the Potency was 7.98 µM (active).

`Oc1ccc(OC2CCCCO2)cc1` (stereo not drawn): the “activity change, negative = inhibition” value is -21.2% (inactive).

As to `CCOc1ccc(NC(=O)c2c(NC(=O)Cc3ccccc3)sc3c2CCC(C)C3)cc1` (stereo not drawn), the Potency is 7.11 µM (active).

Take `COC([CH2][Hg])CNC(=O)c1ccccc1OCC(=O)O` (stereo not drawn): the Potency was 2.25 µM (active).

On to `CCOc1ccc(N(Cc2ccccc2)C(=O)c2nc(S(C)(=O)=O)ncc2Cl)cc1`, for which the Potency was 3.18 µM (active).

With `CCC(C)C(=O)OC1C(C)C2(O)C(C=C(CO)CC3(O)C(=O)C(C)=CC32)C2C(C)(C)C12OC(=O)C(C)C` (stereo not drawn), the “activity change, negative = inhibition” value is -4.03% [at 8.62 µM] (inactive).
